# PubChem BioAssay
# Activity calls are given as the source filed them.
# Assays:
# Albumin (Bos taurus) = Albumin (Bos taurus) (UniProt P02769); assay: compounds binding labelled BSA control protein – biochemical, small-molecule microarray, Alexa647 label, 635/667 nm fluorescence, artefact control for SMM control protein annotation, profiling panel (AID 1118); conditions: BSA-A647 binding, fluorescence 635 nm, higher = more signal;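 note: score merges 667 nm emission intensity and signal-to-noise per printed compound spot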
# Albumin (Bos taurus), sequence (P02769 whole entry, looked up): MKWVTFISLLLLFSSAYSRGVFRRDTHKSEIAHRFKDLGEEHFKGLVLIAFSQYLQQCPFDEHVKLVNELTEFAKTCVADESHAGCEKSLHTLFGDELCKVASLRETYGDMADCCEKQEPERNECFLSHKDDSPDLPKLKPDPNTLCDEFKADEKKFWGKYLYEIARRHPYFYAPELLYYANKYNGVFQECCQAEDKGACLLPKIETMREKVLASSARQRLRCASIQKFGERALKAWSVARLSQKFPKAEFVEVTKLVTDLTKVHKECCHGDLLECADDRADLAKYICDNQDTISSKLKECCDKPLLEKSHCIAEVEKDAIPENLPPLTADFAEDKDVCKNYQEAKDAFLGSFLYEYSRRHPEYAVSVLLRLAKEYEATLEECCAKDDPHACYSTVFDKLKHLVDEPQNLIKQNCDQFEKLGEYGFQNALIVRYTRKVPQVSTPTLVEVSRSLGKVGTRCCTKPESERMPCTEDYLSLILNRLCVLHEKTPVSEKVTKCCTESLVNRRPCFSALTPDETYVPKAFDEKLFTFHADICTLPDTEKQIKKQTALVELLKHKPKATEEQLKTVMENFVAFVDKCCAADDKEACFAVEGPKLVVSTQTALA
# [1] = probe aXIP binding to arrayed compounds – biochemical, NeuroSMM set, 635/667 nm fluorescence, primary screen (AID 1119); conditions: small-molecule microarray, higher = more signal, called active from +8 up or from −8 down;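 note: probe is the protein aXip251-270 applied at 1 µg/mL to compound-printed slides; binding of probe to printed compounds measured as 667 nm fluorescence plus signal to noise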
# [2] = probe aNOTCH3 binding on compound microarray – biochemical, small-molecule microarray, 635/667 nm fluorescence, primary screen (AID 1120); conditions: higher = more signal;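 note: probe is a biotin-tagged antibody raised against NOTCH3 rather than NOTCH3 protein; score merges spot fluorescence near 667 nm with spot signal to noise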
# [3] = probe aNOTCH2 binding on compound microarray – biochemical, small-molecule microarray, 635/667 nm fluorescence, primary screen (AID 1121); conditions: higher = more signal;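 note: score merges feature fluorescence read at 667 nm with its signal to noise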
# [4] = biological target: Carbonic anhydrase 2 (Homo sapiens) (UniProt P00918); assay: compounds binding carbonic anhydrase 2 – biochemical, small-molecule microarray, Alexa647-labelled CAII, profiling panel (AID 1122); conditions: CAII-A647 binding fluorescence, higher = more signal
# [5] = COS7 lysate on small-molecule microarray, probe aHis, 635 nm (AID 1123); conditions: COS7 cell lysate, fluorescence, higher = more signal;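 note: z-score combines 667nm fluorescence intensity with signal-to-noise per printed compound spot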
# [6] = probe aLAP1 signal on lysate-treated microarray – cell lysate, small-molecule microarray, COS7 lysate, primary screen (AID 1124); conditions: probe aLAP1, fluorescence, higher = more signal;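 note: lysate comes from COS7 cells expressing LAP1 and is applied at 0.3 µg/mL; score merges spot fluorescence near 667 nm with signal-to-noise over triplicate slides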
# Sam68 (KHDRBS1) = assay: compounds binding KHDRBS1 protein – biochemical, small-molecule microarray, 635 nm fluorescence, primary screen (AID 1125); conditions: higher = more signal;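 note: score merges 667 nm channel intensity with signal to noise over triplicate slides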
# [7] = tested on: Chordin-like protein 2 (CHRDL2); assay: compounds binding chordin-like 2 – biochemical, small-molecule microarray, 635 nm fluorescence, primary screen (AID 1126); conditions: fluorescence 635 nm, higher = more signal;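 note: printed compound slides probed with Chrdl2 protein at 4 µg/mL for 1 h at 4 C; score merges 667 nm emission intensity with signal to noise over three replicate slides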
# [8] = biological target: Concanavalin-A (Canavalia ensiformis) (UniProt P02866); assay: compounds binding concanavalin A lectin – biochemical, small-molecule microarray, Alexa647 label, 635 nm, artefact control for SMM control protein annotation, primary screen (AID 1127); conditions: ConA-A647 binding fluorescence, higher = more signal;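 note: z combines 667 nm emission intensity with signal-to-noise across three replicate slides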
# Concanavalin-A (Canavalia ensiformis), sequence (P02866 whole entry, looked up): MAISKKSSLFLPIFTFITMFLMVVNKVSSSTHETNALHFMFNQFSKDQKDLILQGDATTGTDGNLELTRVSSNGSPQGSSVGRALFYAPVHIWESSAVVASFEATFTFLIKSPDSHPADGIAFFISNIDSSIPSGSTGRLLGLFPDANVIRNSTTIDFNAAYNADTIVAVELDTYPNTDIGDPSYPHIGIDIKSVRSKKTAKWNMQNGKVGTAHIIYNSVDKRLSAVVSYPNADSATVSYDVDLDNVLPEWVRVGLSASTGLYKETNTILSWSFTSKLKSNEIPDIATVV
# [9] = compounds binding Alexa647 anti-His antibody – biochemical, small-molecule microarray, 635 nm fluorescence, artefact control for SMM control protein annotation, primary screen (AID 1128); conditions: higher = more signal;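 note: score merges feature fluorescence with signal-to-noise for each printed compound spot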
# [10] = tested on: Human papillomavirus type 1a E7 protein (residues 1-88); assay: HPV1a E7 small-molecule binders, primary screen, biochemical, small-molecule microarray, residues 1-88, 635 nm (AID 1129); conditions: small-molecule microarray binding, fluorescence 635 nm; higher = more signal
# [11] = biological target: Focal adhesion kinase 1 (Homo sapiens) (UniProt Q05397); assay: PTK2 protein binding on printed compound slides – biochemical, small-molecule microarray, 635/667 nm fluorescence, BSA, DTT, primary screen (AID 1130); conditions: 635 nm fluorescence, higher = more signal;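 note: composite of spot emission at 667 nm and signal to noise over triplicate slides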
# Focal adhesion kinase 1 (Homo sapiens), sequence (Q05397 whole entry, looked up): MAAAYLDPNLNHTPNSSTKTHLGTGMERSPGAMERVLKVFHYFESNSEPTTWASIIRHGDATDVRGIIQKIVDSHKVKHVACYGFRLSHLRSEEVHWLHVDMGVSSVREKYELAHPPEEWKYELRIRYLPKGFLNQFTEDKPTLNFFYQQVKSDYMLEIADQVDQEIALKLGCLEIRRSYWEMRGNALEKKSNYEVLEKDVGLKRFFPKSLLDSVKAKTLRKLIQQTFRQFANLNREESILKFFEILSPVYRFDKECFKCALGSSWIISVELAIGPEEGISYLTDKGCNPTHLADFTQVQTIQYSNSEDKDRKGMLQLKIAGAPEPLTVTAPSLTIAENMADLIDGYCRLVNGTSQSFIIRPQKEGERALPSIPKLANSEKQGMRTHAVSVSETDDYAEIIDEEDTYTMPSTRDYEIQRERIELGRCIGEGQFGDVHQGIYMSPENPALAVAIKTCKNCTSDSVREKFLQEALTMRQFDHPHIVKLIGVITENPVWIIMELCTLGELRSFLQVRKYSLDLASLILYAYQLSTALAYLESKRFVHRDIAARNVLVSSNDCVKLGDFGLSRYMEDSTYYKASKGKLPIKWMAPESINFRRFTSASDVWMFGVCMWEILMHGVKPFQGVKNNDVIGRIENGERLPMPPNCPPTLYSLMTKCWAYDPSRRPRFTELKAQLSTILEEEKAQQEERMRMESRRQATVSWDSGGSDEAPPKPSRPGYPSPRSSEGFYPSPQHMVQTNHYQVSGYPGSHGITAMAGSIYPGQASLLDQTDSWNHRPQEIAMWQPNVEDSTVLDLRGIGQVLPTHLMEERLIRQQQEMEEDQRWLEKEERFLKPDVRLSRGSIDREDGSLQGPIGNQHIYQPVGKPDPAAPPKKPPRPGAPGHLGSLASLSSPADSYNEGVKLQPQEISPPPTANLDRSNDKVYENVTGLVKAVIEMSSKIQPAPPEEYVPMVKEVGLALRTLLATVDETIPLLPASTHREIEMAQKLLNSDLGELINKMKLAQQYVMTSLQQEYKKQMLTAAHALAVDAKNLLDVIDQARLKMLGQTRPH
# [12] = tested on: Fibrinogen (Alexa647-labelled); assay: Alexa647-fibrinogen binding to printed small molecules – biochemical, small-molecule microarray, 635/667 nm fluorescence, artefact control for SMM control-protein annotation, profiling panel (AID 1131); conditions: fibrinogen-A647 binding fluorescence, higher = more signal;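 note: z-score merges 667 nm fluorescence with per-spot signal-to-noise over triplicate slides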
# [13] = biological target: Follistatin (Homo sapiens) (UniProt P19883); assay: FST protein binding to printed compounds – biochemical, small-molecule microarray, 635/667 nm fluorescence, primary screen (AID 1132); conditions: 635 nm fluorescence, higher = more signal
# Follistatin (Homo sapiens), sequence (P19883 whole entry, looked up): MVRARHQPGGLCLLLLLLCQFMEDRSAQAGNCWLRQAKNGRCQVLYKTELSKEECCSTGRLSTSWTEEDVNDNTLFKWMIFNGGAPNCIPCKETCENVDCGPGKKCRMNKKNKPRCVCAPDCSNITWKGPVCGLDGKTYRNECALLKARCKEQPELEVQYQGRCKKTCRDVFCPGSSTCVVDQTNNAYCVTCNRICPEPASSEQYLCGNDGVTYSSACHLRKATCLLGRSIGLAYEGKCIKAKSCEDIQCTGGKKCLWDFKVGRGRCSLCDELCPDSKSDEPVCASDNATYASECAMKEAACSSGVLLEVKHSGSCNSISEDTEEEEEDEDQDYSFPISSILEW
# [14] = biological target: Fibroblast growth factor 2 (Homo sapiens) (UniProt P09038); assay: basic fibroblast growth factor binding to printed compounds – biochemical, small-molecule microarray, 635/667 nm fluorescence, primary screen (AID 1133); conditions: FGF2, fluorescence 635/667, higher = more signal
# Fibroblast growth factor 2 (Homo sapiens), sequence (P09038 whole entry, looked up): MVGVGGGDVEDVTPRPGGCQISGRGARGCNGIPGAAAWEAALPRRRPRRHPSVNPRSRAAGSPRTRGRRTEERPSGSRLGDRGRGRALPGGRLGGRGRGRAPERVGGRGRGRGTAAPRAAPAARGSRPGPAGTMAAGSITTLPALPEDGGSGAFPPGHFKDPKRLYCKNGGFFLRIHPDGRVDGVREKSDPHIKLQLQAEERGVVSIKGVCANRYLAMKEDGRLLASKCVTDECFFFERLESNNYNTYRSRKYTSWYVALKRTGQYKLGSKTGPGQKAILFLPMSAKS
# [15] = JC-1 mitochondrial potential readout, lung cancer cells – cell-based, A549, JC-1 fluorescence, basal, 24 h, 100 nL, profiling panel (AID 1138); conditions: higher = more signal;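 note: A549 lung adenocarcinoma cells under basal conditions with no added stimulus; test concentration not given here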
# Lefty1 = Lefty1 protein binding to printed compounds – biochemical, small-molecule microarray, 635/667 nm fluorescence, primary screen (AID 1139); conditions: fluorescence 635/667, higher = more signal
# [16] = tested on: wheat germ agglutinin (Triticum aestivum), Alexa647-labelled; assay: Alexa647-WGA lectin binding to printed small molecules – biochemical, small-molecule microarray, 635/667 nm fluorescence, artefact control for SMM control-protein annotation, profiling panel (AID 1140); conditions: WGA-A647 binding, 635 nm fluorescence, higher = more signal;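 note: score merges 667 nm feature emission with signal to noise over triplicate slides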
# [17] = biological target: Luciferin 4-monooxygenase (Photinus pyralis) (UniProt P08659); assay: inhibition of purified Photinus pyralis luciferase – biochemical, luminescence, purified enzyme, 2006 set, primary screen (AID 1141); conditions: purified firefly luciferase, SteadyGlo luminescence, 30 min; higher = more signal, called active from +8 up or from −8 down;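 note: cell-free assay with purified firefly luciferase at 100 ng per well in PBS; test concentration not given here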
# Luciferin 4-monooxygenase (Photinus pyralis), sequence (P08659 whole entry, looked up): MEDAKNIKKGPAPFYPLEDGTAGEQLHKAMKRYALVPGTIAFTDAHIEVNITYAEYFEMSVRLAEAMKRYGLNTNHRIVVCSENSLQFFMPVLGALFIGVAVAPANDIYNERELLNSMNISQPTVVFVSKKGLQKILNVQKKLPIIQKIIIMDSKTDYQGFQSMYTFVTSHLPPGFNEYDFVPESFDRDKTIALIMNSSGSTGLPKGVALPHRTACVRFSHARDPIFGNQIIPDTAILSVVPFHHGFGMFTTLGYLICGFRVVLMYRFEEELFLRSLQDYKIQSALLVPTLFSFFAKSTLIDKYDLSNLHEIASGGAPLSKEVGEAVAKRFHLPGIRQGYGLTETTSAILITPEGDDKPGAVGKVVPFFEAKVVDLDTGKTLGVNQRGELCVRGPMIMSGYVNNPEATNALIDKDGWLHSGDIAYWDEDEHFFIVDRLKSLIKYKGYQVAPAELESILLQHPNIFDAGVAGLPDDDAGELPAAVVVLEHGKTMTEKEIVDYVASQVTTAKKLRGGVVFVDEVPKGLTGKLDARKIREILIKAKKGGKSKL
Structure (SMILES),composite z-score (Albumin (Bos taurus)),composite Z-score [1],composite z-score [2],composite z-score [3],composite z-score [4],composite z-score [5],composite z-score [6],composite z-score (Sam68 (KHDRBS1)),composite z-score [7],composite z-score [8],composite z-score [9],composite z-score [10],composite z-score [11],composite z-score [12],composite z-score [13],composite z-score [14],z-score [15],composite z-score (Lefty1),composite z-score [16],z-score [17]
CC(=O)OC[C@H]1O[C@H](CC=NO[C@H](C)c2cn([C@@H]3COC[C@H]3O)nn2)C=C[C@@H]1OC(C)=O,0.834,0.195 (inactive),-0.182,-0.153,-0.0556,-0.426,-0.16,-0.378,0.85,-0.152,0.606,0.179,-0.0621,0.897,0.356,0.396,-0.17,0.42,-0.0712,-0.63 (inactive)
O=C1[C@H]2[C@H]3[C@H](O)[C@H](O)CC(=NOC[C@@H](O)COCc4ccco4)[C@@H]3CC[C@H]2C(=O)N1Cc1ccccc1,-0.123,-0.0662 (inactive),0.121,-0.102,0.552,0.654,0.173,1.3,1.4,-0.193,0.381,1.26,0.728,-0.956,1.37,0.962,0.0705,0.941,0.265,1.2 (inactive)
COc1cccc([C@H]2Oc3ccc(OC)cc3C(=NOCC[C@@H]3C=C[C@H](OC(C)=O)[C@@H](COC(C)=O)O3)[C@@H]2O)c1,0.869,0.551 (inactive),0.0293,-0.213,0.36,0.788,0.687,0.785,0.503,0.794,-0.972,0.562,0.292,0.967,0.37,0.462,-0.806,0.329,0.274,1.14 (inactive)
CC(CCN1CCCc2nc(C)c(C)cc21)=NO[C@@H](C)c1cn([C@H](CO)Cc2ccccc2)nn1,-0.139,0.344 (inactive),0.184,-0.0282,0.074,0.531,-0.0771,0.477,0.801,0.497,0.14,0.0974,0.338,0.279,0.764,0.957,-0.088,0.671,0.152,-0.224 (inactive)
CO[C@@H]1C=CCC(=O)N[C@@H](C)C(=O)OC[C@@H](NS(=O)(=O)c2ccc(C)cc2)[C@H](C)C=CCC(=O)OC[C@H]1C,-1.19,0.51 (inactive),-0.0898,-0.242,-0.662,-0.971,-0.0366,-0.583,1.07,-0.479,-0.605,-0.56,-0.0987,-0.14,0.833,0.638,-0.198,0.841,0.326,-0.567 (inactive)
COc1ccc(OC[C@@H]2CC3[C@@H](c4ccc(Br)cc4)[C@H](C)CC[C@H]3C(=O)O2)cc1 (stereo not given in full),0.733,-0.644 (inactive),-0.023,-0.18,-0.117,-0.037,0.196,-0.218,0.584,-0.758,-1.08,-0.291,-0.0102,0.563,0.57,0.29,-0.296,0.74,0.282,0.294 (inactive)
CCOC(=O)NN=C1C[C@@H](O)[C@@H](O)[C@@H]2[C@@H]3C(=O)N(C[C@@H]4CCCO4)C(=O)[C@@H]3CC[C@H]12,0.34,-0.161 (inactive),-0.0057,-0.15,-0.144,0.19,0.299,0.31,0.245,0.111,0.57,0.317,0.43,0.835,0.308,0.342,-0.311,0.293,0.0337,0.515 (inactive)
CC(C)(C)N1C(=O)[C@H]2[C@H]3[C@H](O)[C@H](O)CC(=NNC(=O)OCc4ccccc4)[C@H]3CC[C@H]2C1=O,-0.316,0.175 (inactive),-0.0071,-0.075,0.158,0.447,-0.0026,1.1,0.303,0.275,0.758,0.848,0.0507,1.03,0.963,0.491,-1.08,1.43,0.525,0.944 (inactive)
C[C@H]1CC[C@@H](C(=O)O)N[C@@H]1c1ccc(C#Cc2ccccc2)cc1,0.213,0.142 (inactive),0.0876,-0.0907,0.863,0.803,0.707,1.22,1.34,1.1,1.53,1.06,0.454,0.918,1.07,0.551,-2.02,0.608,1.11,-9.82 (active)
C#CCCCON=C1[C@H]2CCn3c(=O)n(Cc4cc5c(cc4Cl)OCO5)c(=O)n3[C@H]2[C@H](O)[C@@H]2O[C@H]12,-0.252,-0.141 (inactive),-0.0178,-0.106,-0.0303,-0.138,-0.122,0.431,0.424,0.656,0.229,0.522,-0.383,0.0676,0.751,0.486,0.146,0.748,-0.232,0.303 (inactive)
